# Laboratory results as given in PubChem BioAssay.
# Active and inactive are the calls of the source. Unless noted, no rule for the calls is given here.
# Key:
# [1] = A549 cell viability effects, profiling panel, calcein-AM fluorescence, 48 h, basal (AID 1162); conditions: higher = more signal; also: test concentration not given here
# [2] = adipocyte viability effects, profiling panel, cell-based, 3T3-L1 adipocytes, calcein-AM fluorescence, 48 h, basal (AID 1163); conditions: 3T3-L1 adipocytes viability, higher = more signal; also: test concentration not given here
# [3] = HepG2 cell viability effects, profiling panel, calcein-AM fluorescence, 48 h, basal (AID 1164); conditions: higher = more signal; also: test concentration not given here
# [4] = MM1S cell viability effects, profiling panel, calcein-AM fluorescence, 48 h, basal (AID 1165); conditions: higher = more signal;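 also: viability of MM1S multiple myeloma cells under basal unstimulated conditions; test concentration not given here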
# [5] = basal RPMI8226 viability, no added stimulus, profiling panel, cell-based, calcein-AM fluorescence, 48 h, PK04 Diversity Set (AID 1166); conditions: RPMI8226 myeloma viability, higher = more signal;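 also: cells grown under basal conditions without added stimulus; test concentration not given here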
# [6] = basal HepG2 mitochondrial membrane potential changes, profiling panel, cell-based, JC-1 fluorescence, 24 h, 100 nL compound (AID 1167); conditions: higher = more signal; also: test concentration not given here
# [7] = basal 3T3-L1 adipocyte mitochondrial potential changes, profiling panel, cell-based, JC-1 fluorescence, 3T3-L1 adipocytes, 24 h, 100 nL compound (AID 1168); conditions: JC-1 mitochondrial fluorescence, higher = more signal, called active from +8 up or from −8 down; also: test concentration not given here
# [8] = basal RPMI8226 mitochondrial membrane potential changes, profiling panel, cell-based, JC-1 fluorescence, 24 h, 100 nL compound (AID 1169); conditions: RPMI8226 myeloma, JC-1 mitochondrial potential fluorescence, higher = more signal; also: test concentration not given here
# [9] = basal MM1S mitochondrial membrane potential changes, profiling panel, cell-based, JC-1 fluorescence, 24 h, 100 nL compound (AID 1170); conditions: higher = more signal; also: test concentration not given here
# [10] = A549 lung cancer cell viability effects, profiling panel, resazurin fluorescence, 24 h, PK04 Diversity Set (AID 1171); conditions: higher = more signal, called active from +8 up or from −8 down; also: test concentration not given here
# [11] = HepG2 liver cancer cell viability effects, profiling panel, resazurin fluorescence, 24 h, PK04 Diversity Set (AID 1172); conditions: higher = more signal; also: test concentration not given here
# [12] = basal S. cerevisiae growth modulation, no modifier, primary screen, OD600, strain BY4716, 24 h, basal condition (AID 1173); conditions: OD600, 24 h, higher = more signal, called active from +8 up or from −8 down
# [13] = MM1S myeloma cell viability, profiling panel, resazurin fluorescence, basal, 24 h, PK04 Diversity Set (AID 1174); conditions: higher = more signal, called active from +8 up or from −8 down;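 also: MM1S multiple myeloma cell line; test concentration not given here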
# [14] = target: Dihydroorotate dehydrogenase (quinone), mitochondrial (Plasmodium falciparum (isolate 3D7)) (UniProt Q08210); assay: PfDHODH enzyme inhibitors, primary screen, biochemical, C-terminal His tag, absorbance 600 nm (AID 1175); conditions: DCIP absorbance 600 nm, higher = more signal, called active from +8 up or from −8 down;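 also: recombinant parasite enzyme with a five histidine tag at its C terminus; test concentration not given here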
# [15] = P. aeruginosa biofilm formation inhibitors, primary screen, strain PAO1, LB-PBS medium, absorbance 600 nm (AID 1176); also: test concentration not given here; conditions: P. aeruginosa PAO1 growth/biofilm, A600, 12 h; higher = more signal
# [16] = S. cerevisiae RM11-1a growth modifiers, primary screen, strain RM11-1a, OD600, basal, 24 h (AID 1177); conditions: OD600, 24 h, higher = more signal, called active from +8 up or from −8 down;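 also: cultures grown under basal conditions with no added stressor; test concentration not given here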
# [17] = E. coli acrAB mutant growth effects, primary screen, E. coli filamentation inducers, strain DRC39, OD650, 24 h (AID 1178); conditions: higher = more signal, called active from +8 up or from −8 down;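 also: growth measured as culture turbidity by optical density at 650 nm; test concentration not given here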
# [18] = E. coli acrAB mutant growth effects, primary screen, E. coli filamentation inducers, strain DRC39, OD650, 48 h (AID 1179);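 also: screen aims at cell division blockers that make cells filament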; conditions: E. coli DRC39 delta-acrAB growth, higher = more signal, called active from +8 up or from −8 down
# [19] = RPMI8226 myeloma cell viability, profiling panel, resazurin fluorescence, basal, 24 h, PK04 Diversity Set (AID 1180); conditions: higher = more signal;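 also: RPMI8826 multiple myeloma cell line at 5000 cells per well; test concentration not given here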
# [20] = target: E3 ubiquitin-protein ligase XIAP (Homo sapiens) (UniProt P98170); assay: XIAP binders, primary screen, biophysical, small-molecule microarray, fluorescence 635 nm (AID 1181); conditions: small-molecule microarray binding, higher = more signal;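 also: score merges 667 nm emission and signal to noise over triplicate slides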
# Chain of E3 ubiquitin-protein ligase XIAP (Homo sapiens) (P98170 whole entry, looked up): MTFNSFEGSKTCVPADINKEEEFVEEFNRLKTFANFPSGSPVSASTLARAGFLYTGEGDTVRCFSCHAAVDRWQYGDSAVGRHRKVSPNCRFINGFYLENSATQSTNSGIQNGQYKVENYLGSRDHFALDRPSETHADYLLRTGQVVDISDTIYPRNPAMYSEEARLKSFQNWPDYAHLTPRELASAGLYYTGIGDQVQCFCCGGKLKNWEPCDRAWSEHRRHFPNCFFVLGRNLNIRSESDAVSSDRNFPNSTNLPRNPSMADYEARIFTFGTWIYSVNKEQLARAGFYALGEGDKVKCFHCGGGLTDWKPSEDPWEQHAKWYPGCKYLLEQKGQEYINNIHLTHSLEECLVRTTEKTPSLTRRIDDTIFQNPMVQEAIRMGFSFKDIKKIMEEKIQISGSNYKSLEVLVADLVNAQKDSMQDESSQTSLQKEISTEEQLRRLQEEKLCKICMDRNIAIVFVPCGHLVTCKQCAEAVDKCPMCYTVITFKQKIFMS
# Chain of Dihydroorotate dehydrogenase (quinone), mitochondrial (Plasmodium falciparum (isolate 3D7)) (Q08210 whole entry, looked up): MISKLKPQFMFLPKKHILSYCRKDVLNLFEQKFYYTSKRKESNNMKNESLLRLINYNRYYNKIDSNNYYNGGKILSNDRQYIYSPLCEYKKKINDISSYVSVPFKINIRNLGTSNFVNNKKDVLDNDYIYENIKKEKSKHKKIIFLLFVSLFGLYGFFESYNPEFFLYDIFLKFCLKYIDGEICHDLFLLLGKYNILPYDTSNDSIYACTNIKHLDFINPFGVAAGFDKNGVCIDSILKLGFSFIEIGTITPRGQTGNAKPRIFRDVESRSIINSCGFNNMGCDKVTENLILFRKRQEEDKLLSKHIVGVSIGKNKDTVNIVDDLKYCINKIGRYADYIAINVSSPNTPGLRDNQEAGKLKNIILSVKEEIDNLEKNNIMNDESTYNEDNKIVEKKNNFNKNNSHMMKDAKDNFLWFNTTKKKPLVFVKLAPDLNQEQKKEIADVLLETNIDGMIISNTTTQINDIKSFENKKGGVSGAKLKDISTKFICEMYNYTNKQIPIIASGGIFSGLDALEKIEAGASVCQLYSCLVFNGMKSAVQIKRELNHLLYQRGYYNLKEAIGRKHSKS
smiles,measurement,setting,value
COCCOC(=O)N1C(=O)[C@@]2(c3cc(C#CCCO)ccc31)[C@H](C(N)=O)[C@H]1C(=O)O[C@H](c3ccccc3)[C@H](c3ccccc3)N1[C@@H]2c1ccc(O)cc1,z-score,[1],-0.272
same,z-score,[2],0.24
same,z-score,[3],-0.05
same,z-score,[4],0.0119
same,z-score,[5],-1.2
same,z-score,[6],-0.537
same,z-score,[7],-0.142 (inactive)
same,z-score,[8],-0.105
same,z-score,[9],0.0477
same,z-score,[10],-0.3 (inactive)
same,z-score,[11],-0.256
same,z-score,[12],-0.089 (inactive)
same,z-score,[13],0.0773 (inactive)
same,composite z-score,[14],-0.176 (inactive)
same,z-score,[15],0.181 (inactive)
same,z-score,[16],-0.204 (inactive)
same,z-score,[17],0.125 (inactive)
same,z-score,[18],-0.176 (inactive)
same,z-score,[19],-0.104
same,composite z-score,[20],0.142
O=C(NCCN1CCOCC1)C1N=C(c2ccc(OCCCO)cc2)N(c2ccccc2)O1 (stereo not given),z-score,[1],0.264
same,z-score,[2],-0.126
same,z-score,[3],0.291
same,z-score,[4],0.66
same,z-score,[5],-0.425
same,z-score,[6],0.0176
same,z-score,[7],0.653 (inactive)
same,z-score,[8],-1.28
same,z-score,[9],1.27
same,z-score,[10],0.712 (inactive)
same,z-score,[11],-0.154
same,z-score,[12],0.554 (inactive)
same,z-score,[13],0.602 (inactive)
same,composite z-score,[14],0.301 (inactive)
same,z-score,[15],-0.978 (inactive)
same,z-score,[16],-0.377 (inactive)
same,z-score,[17],0.149 (inactive)
same,z-score,[18],0.116 (inactive)
same,z-score,[19],0.385
same,composite z-score,[20],0.172
CN1C(=O)C2C=CC(C(O)C3CC=CCC3)N(N(c3ccccc3)c3ccccc3)C2C1=O (stereo not given),z-score,[1],-0.0631
same,z-score,[2],-1.9
same,z-score,[3],0.125
same,z-score,[4],0.535
same,z-score,[5],-0.785
same,z-score,[6],-0.77
same,z-score,[7],-0.339 (inactive)
same,z-score,[8],-0.23
same,z-score,[9],-0.711
same,z-score,[10],-0.501 (inactive)
same,z-score,[11],0.129
same,z-score,[12],1.16 (inactive)
same,z-score,[13],-1.17 (inactive)
same,composite z-score,[14],-0.0647 (inactive)
same,z-score,[15],0.599 (inactive)
same,z-score,[16],0.595 (inactive)
same,z-score,[17],-0.486 (inactive)
same,z-score,[18],0.364 (inactive)
same,z-score,[19],-1.06
same,composite z-score,[20],-0.269
COc1ccc(CCNC(=O)[C@@]2(C)c3ccccc3C(=O)N(C(C)C)[C@H]2c2ccc(CO)cc2)cc1,z-score,[1],0.133
same,z-score,[2],-0.103
same,z-score,[3],0.779
same,z-score,[4],-1.35
same,z-score,[5],-0.974
same,z-score,[6],2.6
same,z-score,[7],0.169 (inactive)
same,z-score,[8],-0.0396
same,z-score,[9],-0.03
same,z-score,[10],-0.0933 (inactive)
same,z-score,[11],-0.848
same,z-score,[12],-0.51 (inactive)
same,z-score,[13],0.0132 (inactive)
same,composite z-score,[14],0.12 (inactive)
same,z-score,[15],-0.149 (inactive)
same,z-score,[16],-0.54 (inactive)
same,z-score,[17],-0.166 (inactive)
same,z-score,[18],0.0299 (inactive)
same,z-score,[19],0.332
same,composite z-score,[20],-0.252
COC(=O)[C@@]1(Cc2ccc(OC)cc2)[C@H]2c3cc(C(=O)N(C)C)n(CCc4ccccn4)c3C[C@H]2CN1C(=O)c1ccccc1,z-score,[1],-0.982
same,z-score,[2],-0.812
same,z-score,[3],-0.173
same,z-score,[4],-1.19
same,z-score,[5],-2.59
same,z-score,[6],-0.0203
same,z-score,[7],-1.04 (inactive)
same,z-score,[8],-0.772
same,z-score,[9],-1.35
same,z-score,[10],-0.735 (inactive)
same,z-score,[11],-1.31
same,z-score,[12],2.55 (inactive)
same,z-score,[13],-2.34 (inactive)
same,composite z-score,[14],-0.0595 (inactive)
same,z-score,[15],0.908 (inactive)
same,z-score,[16],1.51 (inactive)
same,z-score,[17],-1.2 (inactive)
same,z-score,[18],-0.655 (inactive)
same,z-score,[19],-1.93
same,composite z-score,[20],0.264
